Several values for one entry are separate records, joined by “and”; a condition that tells them apart may be missing. Equal values may be shown once. The panel holds about 83,000 compounds, 20% with a hit somewhere; the sample as a whole holds those more often.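 Results are percent growth after 48 hours of single-concentration exposure. 100 means growth as in untreated cells, lower positive values show inhibition; negative values down to -100 show cell death.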 Activity calls are given as the source filed them. Rule for the calls: active = growth percent below 10; inactive = the rest.
How the values were obtained:
Assay in all cases: NCI-60 one-dose screen, 48 h (100 = growth as untreated, 0 = no growth, -100 = all killed)
Settings in all cases: 10 µM unless noted
SR leukemia = system: SR leukemia
RPMI-8226 leukemia = system: RPMI-8226 leukemia
OVCAR-8 ovarian = system: OVCAR-8 ovarian
OVCAR-5 ovarian = system: OVCAR-5 ovarian
OVCAR-4 ovarian = system: OVCAR-4 ovarian
SK-OV-3 ovarian = system: SK-OV-3 ovarian
OVCAR-3 ovarian = system: OVCAR-3 ovarian
HS 578T breast = system: HS 578T breast
NCI/ADR-RES ovarian = system: NCI/ADR-RES ovarian
IGROV1 ovarian = system: IGROV1 ovarian

Measured: growth

CCN(C(=O)N1CCN(c2cc3c(cc2F)c(=O)c(C(=O)O)cn3C2CC2)CC1)c1nc(-c2ccccc2)cs1
inactive: SR leukemia 10% | RPMI-8226 leukemia 12.5% | OVCAR-8 ovarian 30.2% | OVCAR-5 ovarian 35.7% | OVCAR-4 ovarian 55.5% | SK-OV-3 ovarian 63.8% | OVCAR-3 ovarian 15.9% | HS 578T breast 18.2% | NCI/ADR-RES ovarian 22.4%

C[N+]1=C(/C=C\C=C\c2ccccc2)C(C)(C)c2ccccc21
active: SR leukemia -14.3% | RPMI-8226 leukemia -25.5% | OVCAR-3 ovarian -4.63%
inactive: OVCAR-8 ovarian 12.2% | OVCAR-5 ovarian 45.1% | OVCAR-4 ovarian 39.9% | SK-OV-3 ovarian 92.8% | IGROV1 ovarian 19.9% | NCI/ADR-RES ovarian 75.3%

COc1cc(CNC(=O)CCCC/C=C/C(C)C)ccc1O
inactive: SR leukemia 91.7% and 99% | RPMI-8226 leukemia 100% and 94.7% | OVCAR-8 ovarian 109% | OVCAR-5 ovarian 92.7% | OVCAR-4 ovarian 93.3% and 104% | SK-OV-3 ovarian 117% and 105% | OVCAR-3 ovarian 84.5% and 119% | HS 578T breast 91.5% and 111% | NCI/ADR-RES ovarian 113% and 97.5%

C=C1C(=O)O[C@H]2[C@H]1CC/C(COC(=O)NCc1ccc(Cn3c(=O)sn(CCCI)c3=O)cc1)=C\CC[C@@]1(C)O[C@@H]21
inactive: OVCAR-8 ovarian 37.7% | OVCAR-5 ovarian 71.1% | OVCAR-4 ovarian 17.7% | SK-OV-3 ovarian 101% | HS 578T breast 78.4% | NCI/ADR-RES ovarian 102%
active: SR leukemia 8.4% | RPMI-8226 leukemia -6.45% | OVCAR-3 ovarian -33.4%

COc1cc(Cl)cc(-c2nn(C(=O)NS(=O)(=O)c3ccc(Cl)cc3)cc2-c2ccncc2)c1
inactive: SR leukemia 80.5% | RPMI-8226 leukemia 77.2% | OVCAR-8 ovarian 27.5% | OVCAR-5 ovarian 87.4% | OVCAR-4 ovarian 16.5% | SK-OV-3 ovarian 84.7% | OVCAR-3 ovarian 98.3% | HS 578T breast 73.3% | NCI/ADR-RES ovarian 84.1%

O=C(Nc1ccc(Cl)c(Cl)c1)Nc1ccc(Cl)c(Cl)c1
-54.9% (active) and 14.6% (inactive): NCI/ADR-RES ovarian
-87% (active) and 29.5% (inactive): SK-OV-3 ovarian
active: OVCAR-4 ovarian -86.4% | OVCAR-3 ovarian -95.3% and 6.41%
-85.3% (active) and 41.8% (inactive): OVCAR-5 ovarian
-45% (active) and 48.8% (inactive): HS 578T breast
-78.7% (active) and 23.2% (inactive): OVCAR-8 ovarian
-16.6% (active) and 28.9% (inactive): SR leukemia
-36.5% (active) and 10.6% (inactive): RPMI-8226 leukemia

CCCCCCCCn1ccc2cc(NC(=O)CN3CCN(c4nc(C)cc(N5CCCCC5)n4)CC3)ccc21
inactive: SR leukemia 53.3% | RPMI-8226 leukemia 59.9% | OVCAR-8 ovarian 90.2% | OVCAR-5 ovarian 103% | OVCAR-4 ovarian 82.7% | SK-OV-3 ovarian 98.8% | OVCAR-3 ovarian 94.4% | HS 578T breast 91.5% | NCI/ADR-RES ovarian 85.8%

CCOC(=O)n1cc(-c2nonc2-c2cn(C)c3ccc(OC)cc23)c2cc(F)ccc21
inactive: SR leukemia 79% | RPMI-8226 leukemia 74.5% | OVCAR-8 ovarian 75.7% | OVCAR-5 ovarian 62% | OVCAR-4 ovarian 75% | SK-OV-3 ovarian 81% | OVCAR-3 ovarian 87.4% | HS 578T breast 70.2% | NCI/ADR-RES ovarian 82.2%

c1ccc(Cc2cccc[n+]2C(c2ccccc2)c2ccccc2)cc1
inactive: SR leukemia 32.4% | RPMI-8226 leukemia 12.3% | OVCAR-8 ovarian 57.2% | OVCAR-5 ovarian 71.5% | OVCAR-4 ovarian 28.2% | SK-OV-3 ovarian 52.1% | IGROV1 ovarian 62.3% | OVCAR-3 ovarian 44.6% | NCI/ADR-RES ovarian 104%

N#C/C(=C\c1ccc(Br)cc1)n1nnc2c(F)cccc21
active: RPMI-8226 leukemia -20.2% | OVCAR-8 ovarian 7.76% | OVCAR-5 ovarian 1.16% | OVCAR-3 ovarian -51.1% | NCI/ADR-RES ovarian 2.56%
inactive: SR leukemia 23.1% | OVCAR-4 ovarian 14.1% | SK-OV-3 ovarian 40.7% | HS 578T breast 11%

COc1ccc(Nc2nn3c(SCC(=O)c4ccc(C)cc4)nnc3s2)cc1
inactive: SR leukemia 68.9% | RPMI-8226 leukemia 98% | OVCAR-8 ovarian 94.8% | OVCAR-5 ovarian 99.3% | OVCAR-4 ovarian 108% | SK-OV-3 ovarian 79.2% | OVCAR-3 ovarian 110% | HS 578T breast 92.2% | NCI/ADR-RES ovarian 104%

Nn1c(-c2ccc(Cl)cc2)nc2c(-c3ccc(Cl)cc3)nc3ccc(Cl)cc3c2c1=O
active: SR leukemia -62.1% | OVCAR-4 ovarian -78.1% | OVCAR-3 ovarian -81.5% | HS 578T breast -14.1%
inactive: RPMI-8226 leukemia 30.1% | OVCAR-8 ovarian 11.6% | OVCAR-5 ovarian 68.7% | SK-OV-3 ovarian 20.3% | NCI/ADR-RES ovarian 52.4%

O=C(/C=C/c1ccccc1)c1cccs1
inactive: SR leukemia 94.9% and 24.1% | OVCAR-8 ovarian 97.5% and 94% | OVCAR-5 ovarian 93.2% and 108% | OVCAR-4 ovarian 97.7% and 87.3% | SK-OV-3 ovarian 104% and 112% | OVCAR-3 ovarian 97% and 117% | HS 578T breast 100% | NCI/ADR-RES ovarian 99.5% and 100%
49.3% (inactive) and 6.44% (active): RPMI-8226 leukemia

NCCOCCOc1ccccc1
inactive: SR leukemia 101% | RPMI-8226 leukemia 88.7% | OVCAR-8 ovarian 107% | OVCAR-5 ovarian 104% | OVCAR-4 ovarian 98% | SK-OV-3 ovarian 112% | OVCAR-3 ovarian 106% | HS 578T breast 115% | NCI/ADR-RES ovarian 102%

C#Cc1cc(C(=O)Nc2ccc(CN3CCN(C)CC3)c(C(F)(F)F)c2)ccc1C
inactive: SR leukemia 58.7% | RPMI-8226 leukemia 59.5% | OVCAR-8 ovarian 77.4% | OVCAR-5 ovarian 74.6% | OVCAR-4 ovarian 72.3% | SK-OV-3 ovarian 93.2% | OVCAR-3 ovarian 86.4% | HS 578T breast 64.7% | NCI/ADR-RES ovarian 82.2%

Nc1ccc(-c2nc3ccc4[nH]ncc4c3c3c2CCCC3)cc1F
inactive: SR leukemia 10.8% | RPMI-8226 leukemia 27.3% | OVCAR-8 ovarian 32.2% | OVCAR-5 ovarian 56.8% | OVCAR-4 ovarian 50.2% | OVCAR-3 ovarian 37.3% | HS 578T breast 17.1% | NCI/ADR-RES ovarian 35.6%
active: SK-OV-3 ovarian -28.3%

CCCCCO/N=C\c1c2c(O)c3c(O)c(C)c4c(c3c1O)C(=O)C(C)(O/C=C\C(OC)C(C)C(OC(C)=O)C(C)C(O)C(C)C(O)C(C)/C=C\C=C(\C)C(=O)N2)O4 (stereo unspecified)
inactive: SR leukemia 13.5% | RPMI-8226 leukemia 13.1% | OVCAR-8 ovarian 26.7% | OVCAR-5 ovarian 49.2% | OVCAR-4 ovarian 30.3% | SK-OV-3 ovarian 33.9% | IGROV1 ovarian 31.1% | OVCAR-3 ovarian 19.4% | NCI/ADR-RES ovarian 25.2%

CC[C@]12CN3CCc4c([nH]c5ccccc45)[C@@](C(=O)OC)(c4cc5c(cc4OC)N(C)[C@H]4[C@@](O)(C(=O)OC)[C@H](OC(C)=O)[C@]6(CC)C=CCN7CC[C@]54[C@@H]76)CC(C3)[C@H]1O2 (stereo partly specified)
active: OVCAR-8 ovarian 7.27% | OVCAR-3 ovarian -60.4% | HS 578T breast -25.1%
inactive: SR leukemia 14.4% | RPMI-8226 leukemia 20.5% | OVCAR-5 ovarian 49% | OVCAR-4 ovarian 28% | SK-OV-3 ovarian 22.1% | NCI/ADR-RES ovarian 82%

O=C(Cn1cc(CN2CCN(c3ccnc4cc(Cl)ccc34)CC2)nn1)Nc1cccc([N+](=O)[O-])c1
inactive: SR leukemia 33% | RPMI-8226 leukemia 57.6% | OVCAR-8 ovarian 74.7% | OVCAR-5 ovarian 96.4% | OVCAR-4 ovarian 92.4% | SK-OV-3 ovarian 76.1% | OVCAR-3 ovarian 87.9% | HS 578T breast 82.6% | NCI/ADR-RES ovarian 100%

Cn1cc2c(=O)nc3c(-c4nc5ccccc5[nH]4)n[nH]n3c2n1
inactive: SR leukemia 32.2% | RPMI-8226 leukemia 50.6% | OVCAR-8 ovarian 70.9% | OVCAR-5 ovarian 126% | OVCAR-4 ovarian 90.6% | SK-OV-3 ovarian 85.2% | OVCAR-3 ovarian 73.4% | HS 578T breast 93.5% | NCI/ADR-RES ovarian 95.1%

C=C1C(=O)O[C@H]2[C@H]1CC/C(CNS(=O)(=O)c1ccc3ccccc3c1)=C\CC[C@@]1(C)O[C@@H]21
active: SR leukemia -12.4% | RPMI-8226 leukemia -4.34% | OVCAR-8 ovarian -17.2% | OVCAR-3 ovarian -39.6%
inactive: OVCAR-5 ovarian 14.9% | OVCAR-4 ovarian 24.2% | SK-OV-3 ovarian 84.6% | HS 578T breast 67% | NCI/ADR-RES ovarian 65.2%

COc1ccc(CCNC(=O)COc2cc3c(Nc4ccc(F)c(Cl)c4)ncnc3cc2OC)cc1OC
inactive: SR leukemia 82.3% | RPMI-8226 leukemia 90.1% | OVCAR-8 ovarian 103% | OVCAR-5 ovarian 65.4% | OVCAR-4 ovarian 92.4% | SK-OV-3 ovarian 89.8% | IGROV1 ovarian 46.3% | OVCAR-3 ovarian 82.8% | NCI/ADR-RES ovarian 85.6%

CN(Cc1ccccc1)c1nc(Cl)c(C2CC(c3ccc(F)cc3)=NN2C=O)s1 (stereo unspecified)
inactive: SR leukemia 92.2% | RPMI-8226 leukemia 82.5% | OVCAR-8 ovarian 100% | OVCAR-5 ovarian 99.8% | OVCAR-4 ovarian 90.9% | SK-OV-3 ovarian 113% | OVCAR-3 ovarian 100% | HS 578T breast 97.9% | NCI/ADR-RES ovarian 90.2%

CN(C)C(=O)c1cc2cnc(Nc3ccc(-c4csc5c(=S)cc(N6CCOCC6)oc45)cc3)nc2n1C1CCCC1
inactive: OVCAR-5 ovarian 17% | OVCAR-4 ovarian 18.5% | SK-OV-3 ovarian 16.4% | OVCAR-3 ovarian 13.6% | NCI/ADR-RES ovarian 14.1%
active: SR leukemia -3.12% | RPMI-8226 leukemia -35.9% | OVCAR-8 ovarian 7.87% | HS 578T breast 5.04%
